Data: PubChem BioAssay AID652040 (Broad Institute, 2013)
Entries with a potency or affinity are not part of this list. Values without a mark were called inactive.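 The calls were made as follows: active = falling luciferase signal whose fitted half-maximal concentration is at most twice the top tested dose; inconclusive = flat inhibition between 30 and 70% or a poor curve fit; inactive = the rest.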

Experiment: off-target signal loss in HeLa-CEM21 co-culture – HeLa F-luc CTL cells, cherry-picked, counter-screen for HIV-1 Env fusion inhibitor project, dose response (AID 652040);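 also: 0% = median of neutral control wells and -100% = doxycycline 40 µg/mL wells; more negative values mean stronger loss of luciferase signal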
Conditions: HeLa-F-luc CTL cells with CEM21, firefly luciferase counterscreen; series mostly up to 35 µM; activity change, negative = inhibition: at the top concentration
In the case of O=C(COc1ccc(-n2cnnn2)cc1)Nc1ccc(F)c(F)c1, the “activity change, negative = inhibition” value is reported as 7.45%. With CCN(CC)CCN(C(=O)c1cc(Cl)sc1Cl)c1nc2cc3c(cc2s1)OCO3 the “activity change, negative = inhibition” value was 35.2%. With Cc1nc2ccccc2c2oc(C(=O)NCc3ccc4c(c3)OCO4)cc12 the “activity change, negative = inhibition” value was 36%. In the case of COc1cccc(CNc2nc(NCc3ccccc3OC)nc3ccsc23)c1, the “activity change, negative = inhibition” value is reported as 10.7%. For CCOC(=O)C1CCN(C(=O)c2ccc3c(c2)C(=O)N(c2ccccc2C)C3=O)CC1, the “activity change, negative = inhibition” value was 3.39%. For c1ccc2c(c1)OCC(CNc1ncnc3nc[nH]c13)O2 (stereo unspecified), the “activity change, negative = inhibition” value was -6.38%. For COc1ccc(-c2nnc(Nc3nc4c(OC)cccc4s3)o2)cc1, the “activity change, negative = inhibition” value was 9.73%. For COc1ccc(OC)c(NC(=O)COc2ccc3c(c2)CCC3)c1, the “activity change, negative = inhibition” value was 27.4%. With CCCCCCCn1c2c(c(=N)c3c1CCC3)CCCC2 the “activity change, negative = inhibition” value was 23.5%. In the case of CCOC(=O)[C@]12CCC=C1N(Cc1ccc3c(c1)OCO3)C(=O)[C@H](CC(=O)NCC13CC4CC(CC(C4)C1)C3)C2, the “activity change, negative = inhibition” value is reported as -46.5%. With O=c1c2ccccc2nnn1CSc1nnc(COc2ccc(Cl)cc2)n1Cc1ccco1 the “activity change, negative = inhibition” value was 26.2% [at 16 µM]. For C[C@@H]1CN([C@H](C)CO)C(=O)c2cccc(NC(=O)c3ccncc3)c2O[C@@H]1CN(C)Cc1ccc(C(=O)O)cc1, the “activity change, negative = inhibition” value was 5.66%. For COc1ccc(S(=O)(=O)NNC(=O)C2Cc3c(ccc4ccccc34)O2)cc1 (stereo unspecified), the “activity change, negative = inhibition” value was -2.1%. In the case of COc1ccc(C(=O)Nc2nc(-c3ccc(S(=O)(=O)N4CCOCC4)cc3)cs2)cc1, the “activity change, negative = inhibition” value is reported as -15.8%. For Nc1ccn([C@@H]2O[C@H](C(=O)NCc3ccc4c(c3)OCO4)[C@@H](O)[C@H]2O)c(=O)n1, the “activity change, negative = inhibition” value was 25.8%. With COc1ccc(S(=O)(=O)N2CCCCC2)cc1NC(=O)CN(Cc1ccco1)Cc1ccco1 the “activity change, negative = inhibition” value was 1.31%.
